Shown are actives, neighbours in structure and some others; about 9.1% of the full set was active somewhere.
mHtt clearance – clearance of mutant huntingtin inclusions, primary screen, imaging, HeLa Exon1htt(103Q)mCFP, confocal imaging. AID 853, 2007. aggregate imaging; zero = plate's median compound well. inhibition, % at 1.5 µM. 47,000 compounds, 0.42% hits;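 active = inhibition of aggregate fluorescence above about 70%, also judged a hit by eye on the cell image, limit read from the data, passing the limit was not always enough; inconclusive = no rule stated for this call; inactive = not judged a hit on image review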;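 also: cells exposed to compound for three days before fixation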
M1 antag – antagonists of rat M1 muscarinic receptor; 64,000 compounds, 3.4% hits; CHO-M1 cells, Fluo-4 calcium, ACh EC80 antagonist mode; stronger effect = lower value; AID 628, 2007; B-score at 10 µM;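 active = calcium fluorescence response, raw or row-and-column corrected B-score, differing from the plate sample mean either way at a set confidence level, mostly lower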
M1 agonist – M1 muscarinic receptor agonists, primary screen, CHO-M1 cells, Fluo-4 calcium, agonist mode. Muscarinic acetylcholine receptor M1. Fluo-4 calcium fluorescence; stronger effect = higher value. B-score at 10 µM. 64,000 compounds, 3% hits. AID 626, 2007;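 active = fluorescence rise, raw or as B-score row- and column-corrected plate score, outside the 99.7% band of its plate's samples, either direction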
D1 mod – D1 CRE-luciferase signal change, two-sided – cell-based, HEK293 D1, dopamine EC30, D1 allosteric modulator project, primary screen; B-score at 10 µM; D(1A) dopamine receptor (Homo sapiens), P21728; 58,000 compounds, 5.9% hits; dopamine EC30 potentiation; actives deviate in either direction; AID 641, 2007;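 active = luminescence count or its row- and column-corrected plate score outside the 99.7% band of the plate's sample wells, on either side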
M1 agonist conf – rat M1 muscarinic receptor agonists, confirmation, CHO-M1 cells, Fluo-4 calcium, duplicate retest; 1,700 compounds, 19% hits; AID 1488, 2009; Fluo-4 calcium fluorescence, agonist mode; actives lie on both sides; shares compounds with M1 agonist; fluorescence change (max-min) at 10 µM;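 active = fluorescence change differs from the solvent-only DMSO control mean at a set confidence level in both duplicate runs; inconclusive = differs from solvent-only control mean in just one of two runs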;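 also: an EC20 dose of acetylcholine follows compound addition during the same imaging run; raw fluorescence intensity difference in instrument units with no normalization to controls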
M4 agonist ctr – agonist activity at rat M4 receptor, confirmation, counter-screen for M1 allosteric modulator project, cell-based, agonist mode | 1,700 compounds, 9% hits | CHO M4/Gqi5 cells, Fluo-4 calcium fluorescence; actives lie on both sides | shares compounds with M1 agonist | fluorescence change (max-min) at 10 µM;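 active = fluorescence change differing from the plate's solvent-only control wells at 99.7% confidence in both duplicates, whether higher or lower; inconclusive = differs from solvent controls in only one of two duplicates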
Target sequence (P08485 whole entry, looked up): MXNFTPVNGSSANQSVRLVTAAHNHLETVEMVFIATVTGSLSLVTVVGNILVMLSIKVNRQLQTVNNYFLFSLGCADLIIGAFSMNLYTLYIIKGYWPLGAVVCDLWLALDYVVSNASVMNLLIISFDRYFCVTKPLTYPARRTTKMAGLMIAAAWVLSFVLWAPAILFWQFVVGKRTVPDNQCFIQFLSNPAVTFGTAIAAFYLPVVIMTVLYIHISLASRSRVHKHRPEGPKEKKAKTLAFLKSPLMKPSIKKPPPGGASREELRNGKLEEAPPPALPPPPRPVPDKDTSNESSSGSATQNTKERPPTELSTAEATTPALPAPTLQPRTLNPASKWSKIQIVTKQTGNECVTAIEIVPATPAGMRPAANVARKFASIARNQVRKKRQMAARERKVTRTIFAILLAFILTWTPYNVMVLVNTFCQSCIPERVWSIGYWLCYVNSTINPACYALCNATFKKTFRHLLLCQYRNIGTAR
* = called active by the depositor; u = inconclusive; x = not tested or not shown.

SMILES | mHtt clearance | M1 antag | M1 agonist | D1 mod | M1 agonist conf | M4 agonist ctr
O=c1[nH]c(NCc2ccco2)nnc1Cc1ccccc1Cl | x | 0.75 | -1.1 | -0.13 | x | x
c1ccc2c(c1)[nH]c1c(N3CCC4(CC3)OCCO4)ncnc12 | x | -1.3 | 1.4 | 0.46 | x | x
Cc1ccc(C)c(N2CCN(C(=O)CN(C)S(=O)(=O)c3ccc4c(c3)CCC(=O)N4)CC2)c1 | 0 | 1.6 | 2.3* | x | u | -48
O=C(CCSc1ccc(Cl)cc1)N1CCN(c2ncccn2)CC1 | 20 | 0.027 | 0.76 | 0.017 | x | x
CCOC(=O)C1CCCN(c2nc3ccccc3nc2C(C#N)C(=O)OC(C)COC)C1 (configuration not stated) | x | -1.7 | 2.9 | x | x | x
COC(=O)c1cc(COc2ccc3oc(C)c(C(=O)OC(C)C)c3c2)c(C)o1 | -51 | x | x | x | x | x
c1ccc(-n2nnnc2NCCc2c[nH]c3ccccc23)cc1 | 46 | -0.46 | 5.8* | -0.32 | -7.1 | u
CCOC(=O)CSc1nc2sc3c(c2c(=O)n1C1CCCCC1)CCN(C)C3 | 28 | x | x | x | x | x
CCOC(=O)N1C(=O)c2cc(OC)ccc2S1(=O)=O | 21 | -0.00031 | 3.2* | -0.18 | u | u
O=C(Nc1ccccc1N1CCN(C(=O)c2ccc(Cl)cc2)CC1)c1ccc2c(c1)OCO2 | x | 0.014 | -2.2* | -0.63 | -26 | -28
CCc1ccccc1S(=O)(=O)Cc1ccc(C(=O)N2CCN(c3ccccc3OC)CC2)o1 | x | -0.28 | 7.2* | -2.4* | -16 | u
O=C(Cc1c(O)c2ccccc2[nH]c1=O)NC1CCCCCC1 | x | -0.74 | -0.28 | 0.14 | x | x
CC1CCCC(C)N1c1nnc(NC(=O)c2cc(-c3ccc(Br)cc3)on2)s1 (configuration not stated) | -10 | x | x | x | x | x
COc1ccccc1Nc1nc(N)nc(CN2CCCCCC2)n1 | x | -0.065 | -0.02 | 1.2 | x | x
CCOC(=O)N1CCC(NC(=O)c2cc3c(-c4ccccc4F)nn(C)c3s2)CC1 | 59 | 0.59 | 0.18 | 0.11 | x | x
CCC(=O)N1CCN(c2ccccc2NC(=O)c2cccc(C)c2)CC1 | x | -0.57 | 9.8* | -0.23 | -15 | u
CCc1ccccc1N(C(=O)CCC(=O)Nc1cc(C)on1)C(C(=O)NC1CCCC1)c1ccco1 (configuration not stated) | x | 0.45 | 0.51 | x | x | x
COCC(=O)Nc1ccc(N(C)C)cc1 | -6 | -0.015 | -2.9* | 0.18 | -33* | -71
CCCCn1c(SCC(=O)NCc2cccs2)nc2c1c(=O)n(C)c(=O)n2C | x | 0.57 | 0.12 | -0.016 | x | x
CCC(=O)N1CCN(c2ccccc2NC(=O)COc2ccccc2Cl)CC1 | 31 | -0.49 | 4.3* | 0.5 | u | -75
CCOC(=O)N1CCN(Cc2nc(-c3ccc(C)cc3)no2)CC1 | x | 0.99 | 2.5* | -0.021 | -4.9 | -11
c1cc(-c2nc3ccccc3o2)nc(-c2nc3ccccc3o2)c1 | x | 0.33 | -0.38 | -0.78 | x | x
O=C(Nc1ccccc1)c1ccccc1OCC(O)CN1C(=O)c2ccccc2S1(=O)=O (configuration not stated) | 40 | -1.9 | 6.1* | -1.7 | -20 | u
CC(=O)c1ccc(OCCCC(=O)OCC(=O)N2CCN(c3ccccc3)CC2)cc1 | x | -0.73 | 9.3* | -0.072 | -0.8 | -75
O=C(COc1ccc(-c2ccccc2)cc1)N1CCN(S(=O)(=O)Cc2ccccc2)CC1 | -16 | x | x | x | x | x
Cc1ccc2occ(C(c3nnnn3C3CCCC3)N3CCN(C(=O)c4ccco4)CC3)c(=O)c2c1 (configuration not stated) | 54 | -2 | 2.7* | -0.27 | u | u
O=C(C1CC1)N1CCc2cc(Br)cc(S(=O)(=O)N3CCOCC3)c21 | -64 | 0.076 | 3* | 0.56 | -4.8 | -20
CC(CCc1ccccc1)NC(=O)C1CCN(S(=O)(=O)N2CCCCC2)CC1 (configuration not stated) | 4 | -0.24 | -0.11 | 0.8 | x | x
O=C1CC(c2ccc(F)cc2)Cc2nc(N3CCN(c4ccccc4)CC3)ncc21 (configuration not stated) | x | 0.21 | 2.7 | -0.056 | x | x

Screening results from PubChem.
